Experimental data: PubChem BioAssay AID583 (Sanford-Burnham Center for Chemical Genomics, 2007)
Where “and” joins values, the source holds several entries; their conditions need not be identical. Equal entries are not always repeated. About 80 (0.06%) of roughly 140,000 compounds were called active. The sample holds actives, similar compounds and a random draw of the others, so the mix is not that of the screen. No stated cut-off is given here; in the data, active means displacement above about 50%; inactive means the rest. A structure can be active in one record and inactive in another.

What follows are compounds tested against Heat shock 70 kDa protein 1A (Homo sapiens) (UniProt P0DMV8) (assay: small molecules displacing fluorescent ligand from Hsp70 – biochemical, fluorescence polarization, primary screen (AID 583;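 further: plate controls were vehicle for no effect and reference ligand for full effect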)). Settings: Hsp70 fluorescence polarization probe displacement, mP; at 20 µM; stronger effect = higher value.
Sequence of Heat shock 70 kDa protein 1A (Homo sapiens) (P0DMV8 whole entry, looked up): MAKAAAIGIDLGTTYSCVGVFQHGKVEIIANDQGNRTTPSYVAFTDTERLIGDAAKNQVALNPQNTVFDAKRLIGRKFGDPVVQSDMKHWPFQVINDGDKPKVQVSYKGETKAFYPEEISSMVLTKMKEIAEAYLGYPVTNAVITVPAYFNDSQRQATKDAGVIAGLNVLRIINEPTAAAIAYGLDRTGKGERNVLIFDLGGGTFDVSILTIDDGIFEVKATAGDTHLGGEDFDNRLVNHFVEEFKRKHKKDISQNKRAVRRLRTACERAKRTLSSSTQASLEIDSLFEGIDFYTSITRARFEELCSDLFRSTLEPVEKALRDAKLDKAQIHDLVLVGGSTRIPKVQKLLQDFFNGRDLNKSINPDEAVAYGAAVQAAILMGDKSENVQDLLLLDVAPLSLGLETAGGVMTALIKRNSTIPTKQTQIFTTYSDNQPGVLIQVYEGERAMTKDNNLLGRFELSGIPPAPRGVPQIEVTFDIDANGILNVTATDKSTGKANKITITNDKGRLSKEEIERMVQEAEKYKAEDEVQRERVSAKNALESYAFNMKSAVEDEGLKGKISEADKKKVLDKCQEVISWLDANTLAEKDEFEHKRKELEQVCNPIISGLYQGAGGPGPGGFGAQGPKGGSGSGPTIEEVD

| Structure (SMILES) | displacement |
| --- | --- |
| Cc1cc(C(=O)O)ccc1-n1c(C)ccc1C | 61.3% (active) and 37.4% (inactive) |
| C=CCN1C(=O)/C(=C/c2cccc(OCc3ccccc3Cl)c2)SC1=S | 0.3% (inactive) |
| CC(NC(=O)c1c(NC(=O)c2ccco2)sc2c1CCCCC2)c1ccccc1 (stereo not drawn) | -6% (inactive) |
| Cc1cc(NC(=O)CN2CCN(c3ccccc3F)CC2)nc2c1c(=O)oc1ccccc12 | 1.7% (inactive) |
| CCOC(=O)c1c(NC(=O)c2cccnc2)sc2c1CCCC2 | 6.4% (inactive) |
| Cc1ccc(C)c(S(=O)(=O)Nc2ccc3sc(C)nc3c2)c1 | -3.2% (inactive) |
| O=C(O)C1Nc2c(C(=O)N3CCCC3)cccc2C2C=CCC12 (stereo not drawn) | 11.2% (inactive) |
| O=C1NN(c2cccc(Cl)c2)C(=O)/C1=C\c1ccc(-c2cccc(C(=O)O)c2)o1 | 55.5% (active) |
| Cc1c(Cl)ccc2c1NC(C(=O)O)C1CC=CC21 (stereo not drawn) | 95.7% (active) |
| N#CCOc1ccccc1/C=N/c1sc2c(c1C#N)CCCC2 | -0.5% (inactive) |
| COc1ccc(Br)cc1/C=C/C(=O)Nc1cccc(NC(=O)c2ccccc2Cl)c1 | -1% (inactive) |
| CCOC(=O)C1CCN(C(=O)CSCCSCC(=O)N2CCC(C(=O)OCC)CC2)CC1 | -0.9% (inactive) |
| CC1(C)C2CCC1(C)C(NC(=O)C1CC3c4ccccc4C1c1ccccc13)C2 (stereo not drawn) | 1.1% (inactive) |
| CCN(CC)CCn1c2ccccc2n2cc(C(C)(C)C)nc12 | 0% (inactive) |
| O=C(NN1CCOCC1)c1cc2ccccc2oc1=O | 1.1% (inactive) |
| O=C(NCCc1ccccc1)c1cnc2sccn2c1=O | -1.6% (inactive) |
| COc1ccc(C(=O)Nc2ccc(S(=O)(=O)NC(C)=O)cc2)cc1[N+](=O)[O-] | 3.6% (inactive) |
| O=C(Nc1ccc2c(c1)OCCO2)c1cnc2ccccn2c1=O | 0.6% (inactive) |
| Cc1ccc(N2C(=O)c3ccc(C(=O)O)cc3C2=O)c(C)c1 | 0.7% (inactive) |
| Cc1cc(I)c2c(c1)C1C=CCC1C(C(=O)O)N2 (stereo not drawn) | 23.8% (inactive) |
| NC1=NC(=O)/C(=C\c2ccc(-c3ccc([N+](=O)[O-])cc3)o2)S1 | -5.8% (inactive) |
| Cc1c(NS(=O)(=O)c2cc(Cl)ccc2Cl)cccc1[N+](=O)[O-] | -2.4% (inactive) |
| O=C1NC(=O)N(c2ccc(Cl)cc2)C(=O)/C1=C/c1ccc(I)o1 | 15.2% (inactive) |
| O=C(O)COc1ccc(N2C(=O)C=CC2=O)cc1 | 0.9% (inactive) |
| O=[N+]([O-])c1ccc(C2Nc3ccc([N+](=O)[O-])cc3C3C=CCC32)cc1 (stereo not drawn) | 0.4% (inactive) |
| Cc1cccc(-c2cc3nc(C)cc(NCCCN(C)C)n3n2)c1 | 4.1% (inactive) |

| Structure (SMILES) | displacement |
| --- | --- |
| Cc1ccc(C)n1-c1ccc(Cl)c(C(=O)O)c1 | 83.5% (active) |
| COc1ccccc1N1C(=O)C(=Cc2cccn2C)C(=O)NC1=S | 69.9% (active) |
| Cc1ccc(-c2ccccc2)n1-c1ccc(Cl)c(C(=O)O)c1 | -4% (inactive) |
| COc1cccc(C(=O)NC2CC3CCCC(C2)N3CC(=O)Nc2ccc(N(C)C)cc2)c1 (stereo not drawn) | 2.7% (inactive) |
| COc1ccc(N2C(=O)NC(=O)/C(=C\c3cccc(OC)c3OC)C2=O)cc1 | -4.3% (inactive) |
| Cc1ccc(C)n1-c1cc(C(=O)O)ccc1Cl | 89.5% (active) |
| O=C(CCc1ccccc1)Oc1ccc(Cl)cc1 | 0.9% (inactive) |
| CCN1CCN(P2(=O)C=C(c3ccccc3)OC(c3ccccc3)=C2)CC1 | 1.1% (inactive) |
| Cc1ccc([N+](=O)[O-])cc1-c1ccc(/C=C(\C#N)C(=O)NCc2ccco2)o1 | 75.7% (active) |
| Cc1ccc(N2C(=O)NC(=O)/C(=C\c3ccc(I)o3)C2=O)cc1 | 6.1% (inactive) |
| CC(C)(C)NC(=O)c1cccc(N2C(=O)c3cccc([N+](=O)[O-])c3C2=O)c1 | 1.9% (inactive) |
| CCOC(=O)C(=O)Nc1ccc(F)cc1 | 5.5% (inactive) |
| COc1ccc2c(c1)C1C=CCC1C(C(=O)O)N2 (stereo not drawn) | 31.6% (inactive) |
| Cc1cc(N2C(=O)NC(=O)/C(=C\c3ccco3)C2=O)ccc1Br | 40.3% (inactive) |
| Cc1c(C#N)c2nc3ccccc3n2c(=O)/c1=C\c1c(O)n(-c2ccc(Br)cc2)[nH]c1=O | 24.7% (inactive) |
| O=C(CCn1nnc2ccccc2c1=O)NCC1CCC(C(=O)O)CC1 (stereo not drawn) | 2% (inactive) |
| COc1ccc(-c2cc(C(F)(F)F)nc(-n3cc(Br)cn3)n2)cc1 | -0.2% (inactive) |
| COC(=O)c1ccc(/C=C2\SC(=S)N(C(Cc3ccccc3)C(=O)O)C2=O)cc1 (stereo not drawn) | -0.2% (inactive) |
| O=C1NC(=S)N(c2ccccc2F)C(=O)/C1=C/c1ccc(I)o1 | 81.7% (active) |
| Cc1c(C(=O)Nc2ccc(-c3nc4cc(Cl)ccc4o3)cc2)cccc1[N+](=O)[O-] | -7% (inactive) |
| CCOc1ccc(-c2cc(OCC)c3c(C)oc(C)c3c(=[O+]CC)c2)cc1 | -5.4% (inactive) |
| CC(Oc1ccc2c3c(c(=O)oc2c1)CCCC3)C(=O)c1ccccc1 (stereo not drawn) | 2.3% (inactive) |
| Cc1ccc(/C(N)=N/OC(=O)c2ccc(Br)cc2)cc1 | 1.1% (inactive) |
| Cc1ccc(C(=O)O/N=C(\N)c2ccccn2)cc1 | 0.2% (inactive) |
| O=C(Nc1ccccc1)c1ccccc1C(=O)N1CCCCC1 | 4.4% (inactive) |
| COCCOC(=O)c1ccc(NC(=O)COc2cc(C)c(Cl)c(C)c2)cc1 | 0.2% (inactive) |

| Structure (SMILES) | displacement |
| --- | --- |
| Cn1cccc1/C=C1/C(=O)NC(=S)N(c2cccc(Cl)c2)C1=O | 37.8% (inactive) |
| N#Cc1cc2c(nc1SCc1ccc(Br)cc1)CCCC2 | -3.8% (inactive) |
| Cc1cccc(N2C(=O)NC(=O)/C(=C/c3ccc(N(C)C)c(Br)c3)C2=O)c1 | 0.9% (inactive) |
| N/C(=N\OC(=O)c1cccc(Br)c1)c1cccnc1 | 1.1% (inactive) |
| NC(=O)c1c(NC(=O)CCN2C(=O)c3ccccc3C2=O)sc2c1CCC2 | -3.3% (inactive) |
| CCN(CC)C(=O)CSc1nnc(CCN)o1 | -0.4% (inactive) |
| COc1cccc(OCCOc2c(Cl)cc(/C=C3/SC(=S)NC3=O)cc2OC)c1 | 0.2% (inactive) |
| Cc1ccc(C)n1-c1ccc(OCC(=O)O)cc1 | 62.2% (active) |
| CC1=C(C(=O)Nc2ccccn2)C(c2cccnc2)n2nnnc2N1 (stereo not drawn) | 1.5% (inactive) |
| O=[N+]([O-])c1cc(-c2nnc(-c3ccc(Br)o3)o2)cc([N+](=O)[O-])c1 | 0.4% (inactive) |
| C=CCN1C(=O)/C(=C\c2ccc(I)o2)C(=O)NC1=S | 0.9% (inactive) |
| O=C1NC(=S)N(c2ccccc2F)C(=O)/C1=C/c1ccc(Sc2ccccc2)o1 | 0.9% (inactive) |
| Cc1c(C(=O)O)cccc1-n1c(C)ccc1C | 51.1% (active) |
| CC(=O)OC(/C(O)=C(\C#N)c1nc2ccccc2[nH]1)c1ccccc1 (stereo not drawn) | -1.2% (inactive) |
| O=C1c2ccccc2C(=O)N1c1ccc2c(c1)C(=O)N(c1ccccc1)C2=O | 4.1% (inactive) |
| CC(=O)C(C(C)=O)c1c(Cl)c(O)c(O)c2c(C(=O)c3ccccc3)coc12 | 1% (inactive) |
| O=C(Nc1ccc2nc(-c3cccs3)c(-c3cccs3)nc2c1)NC1CC1 | 2.3% (inactive) |
| NC1=NC(=O)/C(=C/c2ccc(-c3ccc([N+](=O)[O-])cc3Br)o2)S1 | 44.5% (inactive) |
| O=C1/C(=C\c2ccc(-c3ccc([N+](=O)[O-])cc3)o2)SC(=S)N1c1ccc(O)cc1 | 1.6% (inactive) |
| O=C(O)C1Nc2c(C(=O)N3CCOCC3)cccc2C2C=CCC12 (stereo not drawn) | 17.9% (inactive) |
| NC(=O)c1ccc(NC(=O)Cc2ccc(Cl)cc2)cc1 | -3.6% (inactive) |
| Cc1ccc(C)n1-c1ccc(O)c(C(=O)O)c1 | 98.2% (active) |
| Cc1c(O)ccc2c1oc(=O)c1ccccc12 | 2.3% (inactive) |
| Cc1cc(C)n(Cc2ccc(C(=O)O)cc2)n1 | -8.4% (inactive) |
| Cc1c(C(=O)O)cccc1-n1c(=O)c2cc3c(=O)n(-c4cccc(C(=O)O)c4C)c(=O)c3cc2c1=O | -1.1% (inactive) |
| N#C/C(=C\c1ccc(-c2cccc(Cl)c2Cl)o1)C(=O)NCc1ccco1 | -2.5% (inactive) |
